Tb PYK inh: T. brucei pyruvate kinase inhibition; Q57TT1; TbPYK enzyme, Kinase-Glo Plus ATP luminescence, 45 min; Potency, µM (series often up to 76.8 µM), inactives show at the highest dose activity, negative = inhibition, most hits filed as inhibitors; 0.12% of 410,000 active; AID 624173; also: potency is read from the fitted curve at half-maximal effect; % is scaled to controls: 0 for no effect and ±100 for the full control effect; nearly all actives have a fitted effect of over 50% in size
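ADP (130 uM final) triggers the TbPYK reaction after compound addition; incubation is 45 min at room temperature. Kinase-Glo Plus is then added and luminescence imaged. Normalized data are fitted to concentration-effect curves.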
Shiga inhibitor: blocks Shiga toxin action in Vero cells. Vero cells, Shiga toxin protein synthesis inhibition reporter. inhibition, % at 38.7 µM. 9.2% of 290,000 active. AID 2315; in the data active = inhibition mostly above about 28%, no sharp cut-off; inactive = mostly below about 43%; also: 0% is about no effect
LmPK inhibitor: inhibitors of Leishmania mexicana pyruvate kinase | Q27686 | purified LmPK, Kinase-Glo ATP luminescence, 1 h | Potency, µM (highest dose often 57.5 µM), for inactives: at the highest dose activity change, negative = inhibition, actives largely listed as inhibitors | 0.37% of 290,000 active | AID 1721; also: potency is read from the fitted curve at half-maximal effect; % is scaled to controls: 0 for no effect and ±100 for the full control effect
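ATP generated from ADP (0.1 mM) and PEP (0.5 mM) by 0.1 nM LmPK over 1 h at room temperature (pH 7.2 imidazole buffer) was detected by coupled luciferase luminescence. Values were normalized to uninhibited and no-enzyme wells.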
Giardia FBPA inh-1: blocks Giardia fructose-bisphosphate aldolase activity; 0.71% of 290,000 active; Potency, µM (series often up to 59.6 µM), without a hit: at the top dose activity, negative = inhibition, usual class: inhibitors; A8B2U2; purified Giardia FBPA; also: potency is read from the fitted curve at half-maximal effect; % is scaled to controls: 0 for no effect and ±100 for the full control effect; nearly all actives have a fitted effect of over 55% in size
Target sequence (A8B2U2 whole entry, looked up): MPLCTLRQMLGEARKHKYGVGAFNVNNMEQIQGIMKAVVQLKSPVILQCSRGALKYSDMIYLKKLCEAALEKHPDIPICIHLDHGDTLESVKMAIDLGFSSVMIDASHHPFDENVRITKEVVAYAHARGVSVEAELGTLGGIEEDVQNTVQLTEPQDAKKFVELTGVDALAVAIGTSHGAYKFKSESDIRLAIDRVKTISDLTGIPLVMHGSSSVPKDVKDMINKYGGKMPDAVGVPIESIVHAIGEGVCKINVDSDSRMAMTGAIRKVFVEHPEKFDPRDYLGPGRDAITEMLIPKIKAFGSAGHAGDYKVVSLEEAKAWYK
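40 nM FBPA preincubated 10 min at RT with compound (up to 57.5 uM final), then substrate plus GAPDH/TPI/NAD/arsenate coupling and diaphorase/resazurin added. Fluorescence read after 20 min at RT, 525/598 nm.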
CHX counter: affects cycloheximide protein synthesis inhibition readout, counter-screen | max response, % | cell reporter, cycloheximide protein synthesis inhibition counterscreen | 12% of 300,000 active; in the data active = max response mostly above about 13%, no sharp cut-off; inactive = mostly below about 14%; also: read at 38.3 µM for the half of the compounds with a filed dose; 0% is about no effect
RE007 growth inh: less growth of the S. pombe RE007 Vpr strain. S. pombe RE007 Vpr strain, BacTiter-Glo ATP luminescence, 24 h. Potency, µM (highest dose often 92.2 µM), for inactives: at the highest dose activity change, negative = less growth, hits mostly inhibitors. 0.21% of 360,000 active. AID 651644; active = well fitted falling curve with a large enough effect; inconclusive = small, poorly fitted or top-dose-only effect; inactive = no such curve, though single readings can be large or run the other way; also: potency is read from the fitted curve at half-maximal effect; % is scaled to controls: 0 for no effect and ±100 for the full control effect; nearly all actives have a fitted effect of over 50% in size
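Fission yeast RE007 carrying one integrated HIV-1 vpr copy, seeded at OD 0.01 in PMG+AL medium with 23 nL pinned compound. Grown 24 h at 30 degrees; viability read by BacTiter-Glo luminescence after 5 min.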
Giardia growth: blocks growth of Giardia lamblia trophozoites | 5% of 1,500 active | Potency, µM (series often up to 57.5 µM), without a hit: at the highest dose activity change, negative = inhibition, hits mostly inhibitors | Giardia lamblia trophozoite growth inhibition | shares compounds with Giardia FBPA inh-1;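 also: potency is read from the fitted curve at half-maximal effect; trophozoites exposed to compound for 48 h at 37 °C; % is scaled to controls: 0 for no effect and ±100 for the full control effect; nearly all actives have a fitted effect of over 70% in size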
Mammal cell tox: counter-screen for Giardia aldolase inhibitors: mammalian cell toxicity. mammalian cell viability counter-screen, qHTS. Potency, µM (highest dose often 57.5 µM), for the others: at the highest dose viability change, negative = toxicity, hits mostly inhibitors. shares compounds with Giardia FBPA inh-1. 4% of 1,500 active;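 also: Chinese hamster ovary cells used as mammalian cytotoxicity surrogate; viability measured as cellular ATP by luminescence; potency is read from the fitted curve at half-maximal effect; compound exposure lasted 48 h before reading; % is scaled to controls: 0 for no effect and ±100 for the full control effect; nearly all actives have a fitted effect of over 60% in size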
Giardia FBPA inh-2: confirmation of Giardia fructose-bisphosphate aldolase inhibitors; shares compounds with Giardia FBPA inh-1; purified Giardia aldolase enzyme activity, qHTS; Potency, µM (top dose mostly 57.5 µM), for inactives: at the highest dose activity change, negative = inhibition, usual class: inhibitors; 5% of 1,500 active; also: potency is read from the fitted curve at half-maximal effect; % is scaled to controls: 0 for no effect and ±100 for the full control effect; nearly all actives have a fitted effect of over 45% in size
Rabbit FBPA inh: blocks rabbit muscle aldolase in Giardia aldolase selectivity test; shares compounds with Giardia FBPA inh-1; Rabbit muscle FBPA enzyme inhibition, selectivity counter-screen; Potency, µM (top dose mostly 57.5 µM), inactives show at the top dose activity, negative = inhibition, hits mostly inhibitors; 4% of 1,500 active; AID 2794; also: potency is read from the fitted curve at half-maximal effect; % is scaled to controls: 0 for no effect and ±100 for the full control effect; nearly all actives have a fitted effect of over 60% in size
Target sequence (P00883 whole entry, looked up): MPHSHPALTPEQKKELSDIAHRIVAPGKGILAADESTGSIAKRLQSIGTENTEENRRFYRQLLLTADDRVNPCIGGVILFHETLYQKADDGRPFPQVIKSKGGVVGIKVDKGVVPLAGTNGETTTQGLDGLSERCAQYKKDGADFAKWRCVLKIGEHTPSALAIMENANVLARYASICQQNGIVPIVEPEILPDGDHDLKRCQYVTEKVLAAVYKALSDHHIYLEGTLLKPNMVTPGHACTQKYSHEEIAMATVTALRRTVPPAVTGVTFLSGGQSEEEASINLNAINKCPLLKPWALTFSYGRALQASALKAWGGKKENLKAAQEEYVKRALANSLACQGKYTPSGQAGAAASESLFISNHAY
GAPDH counter: counter-screen for Giardia aldolase inhibitors: GAPDH coupling enzyme | GAPDH coupling enzyme counterscreen, biochemical, qHTS | shares compounds with Giardia FBPA inh-1 | Potency, µM (titrated, usually from 57.5 µM), without a hit: at the highest dose activity change, negative = inhibition, hits mostly inhibitors | 6% of 1,500 active | AID 2795; also: potency is read from the fitted curve at half-maximal effect; % is scaled to controls: 0 for no effect and ±100 for the full control effect; nearly all actives have a fitted effect of over 55% in size
An asterisk follows results filed as active; [ ] = dose if it differs, or a comment. The sample as a whole holds a higher share of hits than the screen did. Unless noted, calls follow the shape of the dose curve; as a rule, active = well fitted curve in the direction sought with a large enough effect; inconclusive = small, poorly fitted or top-dose-only effect, or another doubt; inactive = no such curve, though single readings can be large; an effect the other way counts as inactive or inconclusive.

Screening CC1(C)CC(=O)c2cc(NC(=O)c3ccc(F)cc3)c(=O)oc2C1 returned Tb PYK inh 7%, Shiga inhibitor -4, LmPK inhibitor 1%, Giardia FBPA inh-1 3%, CHX counter 2 and RE007 growth inh 1%.
O=C(NCc1ccc(Cl)cc1)c1cnc2sc(N3CCOCC3)nn2c1=O was read as Tb PYK inh -7%.
`O=C(COc1ccccc1)Nc1ccc(-c2nnc(-c3ccco3)o2)cc1` gave Tb PYK inh -12%, Shiga inhibitor 2, LmPK inhibitor -9%, Giardia FBPA inh-1 2%, CHX counter -4 and RE007 growth inh 7%.
`CC1CCN(c2ccc(/C=N\Nc3nncn3N)cc2[N+](=O)[O-])CC1` gave Tb PYK inh -7%, Shiga inhibitor 13, LmPK inhibitor 1%, Giardia FBPA inh-1 11µM*, CHX counter 3, RE007 growth inh -30%, Giardia growth 11µM*, Mammal cell tox 15%, Giardia FBPA inh-2 inconclusive, Rabbit FBPA inh -25% and GAPDH counter inconclusive.
`CCOc1ccccc1CNC(=O)c1ccc2nc(CCc3ccccc3)oc2c1` gave Tb PYK inh -11%.
For Cc1cc(C)c(/C=C/c2onc(C)c2S(=O)(=O)N2CCC(C(=O)NCC(C)c3ccccc3)CC2)c(C)c1 (stereo not given) the results were Tb PYK inh 8%.
`C=C[C@@H](C)[C@](C)(O)c1ccccc1` gave Giardia FBPA inh-1 -1%.
Screening CCOC(=O)c1sc2nccc(N(C)C)c2c1N=CNOC returned Tb PYK inh -12%, Shiga inhibitor -19, LmPK inhibitor 3%, Giardia FBPA inh-1 2%, CHX counter -5 and RE007 growth inh 19%.
CC1CCCCN1S(=O)(=O)c1ccc(C(=O)Nc2nnc(-c3ccncc3)o2)cc1 (stereo not given) was read as Tb PYK inh -1%, Shiga inhibitor -5, LmPK inhibitor 7%[11.5 µM], Giardia FBPA inh-1 5µM*, CHX counter 4, RE007 growth inh -2%, Giardia growth inconclusive, Mammal cell tox inconclusive, Giardia FBPA inh-2 4%, Rabbit FBPA inh 13% and GAPDH counter 8%.
For Cc1nn(-c2ccc(Cl)cc2Cl)c(=O)c2ccccc12 the results were Tb PYK inh 0%, Shiga inhibitor -3, LmPK inhibitor 1%, Giardia FBPA inh-1 10%, CHX counter 4 and RE007 growth inh 6%.
COc1ccc(C(=O)c2no[n+]([O-])c2C(=O)c2ccc(OC)cc2)cc1 was read as Tb PYK inh -11%, Shiga inhibitor -13, LmPK inhibitor 8%, Giardia FBPA inh-1 inconclusive, CHX counter 14 and RE007 growth inh inconclusive.
For Cc1c(NN=C(C#N)C#N)c(=O)n(-c2ccccc2)n1C the results were Tb PYK inh -5%, Shiga inhibitor 7, LmPK inhibitor 9%, Giardia FBPA inh-1 25µM*, CHX counter 6, RE007 growth inh -1%, Giardia growth 17%, Mammal cell tox 21%, Giardia FBPA inh-2 1%, Rabbit FBPA inh 2% and GAPDH counter 5%.
COc1ccccc1CNc1nc(-c2ccccc2OC)nc2ccccc12 was read as Giardia FBPA inh-1 1%.
For O=C(CSc1cn(CC(=O)N2CCCCCC2)c2ccccc12)NCC1CCCO1 (stereo not given) the results were Tb PYK inh -6%, Shiga inhibitor 28, LmPK inhibitor 9%, Giardia FBPA inh-1 4%, CHX counter 10 and RE007 growth inh -2%.
Screening COc1ccc(CN2CCN(Cc3ccccc3C(F)(F)F)CC2)c(OC)c1 returned Tb PYK inh -6%, Shiga inhibitor -7, LmPK inhibitor -1%, Giardia FBPA inh-1 13µM*, CHX counter -4, RE007 growth inh -13%, Giardia growth inconclusive, Mammal cell tox 12%, Giardia FBPA inh-2 -2%, Rabbit FBPA inh 8% and GAPDH counter -4%.
CCN(CC)c1ccc(N=C2C(=O)Nc3ccccc32)cc1 was read as Tb PYK inh inconclusive, Shiga inhibitor 25, LmPK inhibitor inconclusive, Giardia FBPA inh-1 -16%, CHX counter 12, RE007 growth inh -21%, Giardia growth -2%[38.3 µM], Mammal cell tox -21%, Giardia FBPA inh-2 0.26µM*, Rabbit FBPA inh inconclusive and GAPDH counter 0.73µM*.
Fc1ccc(C2CCCN2Cc2nc(Cc3ccccc3)no2)cc1 (stereo not given) was read as Tb PYK inh 0%, Shiga inhibitor -5, LmPK inhibitor -1%, Giardia FBPA inh-1 -3%, CHX counter -1 and RE007 growth inh -3%.
Screening Cc1[nH]c2ccccc2c1/C=N/Nc1nc2ccccc2[nH]1 returned Tb PYK inh -5%, Shiga inhibitor 112*, LmPK inhibitor -2%, Giardia FBPA inh-1 18µM*, CHX counter 43*, RE007 growth inh -6%, Giardia growth -4%[10.4 µM], Mammal cell tox -20%, Giardia FBPA inh-2 -10%, Rabbit FBPA inh -6% and GAPDH counter -2%.
COc1cc(CNc2ccc3[nH]c(=O)[nH]c3c2)ccc1OCc1ccccc1Cl was read as Tb PYK inh -6%, Shiga inhibitor 30, LmPK inhibitor -2%, Giardia FBPA inh-1 -1%, CHX counter 14 and RE007 growth inh -19%.
`CC(=O)c1ccc(NC(=S)NC(=O)c2c(Cl)c(C)nn2C)cc1` gave Tb PYK inh 3%, Shiga inhibitor -4, LmPK inhibitor 4%, Giardia FBPA inh-1 6.3µM*, CHX counter -1, RE007 growth inh -19%, Giardia growth inconclusive, Mammal cell tox 17%, Giardia FBPA inh-2 10%, Rabbit FBPA inh 14% and GAPDH counter 1%.
Screening O=C1ON=C(c2ccccc2)/C1=C/c1ccc(O)c(O)c1 returned Tb PYK inh -29%, Shiga inhibitor -5, LmPK inhibitor inconclusive, Giardia FBPA inh-1 4µM*, CHX counter -4, Giardia growth inconclusive, Mammal cell tox -14%, Giardia FBPA inh-2 -25%, Rabbit FBPA inh -19% and GAPDH counter 2%.
COc1cc(/C=N\Nc2nncn2N)ccc1OC(C)=O was read as Tb PYK inh 0%, Shiga inhibitor 19, LmPK inhibitor -2%, Giardia FBPA inh-1 25µM*, CHX counter 17*, RE007 growth inh 1%, Giardia growth -20%, Mammal cell tox -28%, Giardia FBPA inh-2 inconclusive, Rabbit FBPA inh inconclusive and GAPDH counter inconclusive.

High-throughput results deposited in PubChem BioAssay by National Center for Advancing Translational Sciences (NCATS).
